# Test results reported in PubChem BioAssay (NCATS).
# Inconclusive results are not listed. A call without a number means that no potency is given here. Values without a mark were called inactive. Activity calls are given as the source filed them. Calls follow the shape of the dose curve; as a rule, active = well fitted curve in the direction sought with a large enough effect; inconclusive = small, poorly fitted or top-dose-only effect, or another doubt; inactive = no such curve, though single readings can be large; an effect the other way counts as inactive or inconclusive. Bridge positions count the residues as written; N and C are the ends. Square brackets hold non-standard residues; d marks the D form. Peptide text beside a SMILES is read from it. * marks the point of attachment. ξ: configuration not given here. Ileψ(thiazoline)Cys = CC[C@H](C)[C@H](N)C1=N[C@H](C(=O)*)CS1; ξDab(CH2SO3H) = NC(CCNCS(=O)(=O)O)C(=O)O; d(aIle) = CC[C@H](C)[C@@H](N)C(=O)O; Heptanoyl(6-Me) = CC(C)CCCCC(=O)*; dOrn = NCCC[C@@H](N)C(=O)O; Dab = NCC[CH](N)C(=O)O
# Legend:
# [1] = biological target: ATP-dependent 6-phosphofructokinase (Trypanosoma brucei brucei) (UniProt O15648); assay: qHTS Assay to Find Inhibitors of T. brucei phosphofructokinase: hit validation (AID 492961);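 also: luminescence reports ADP formed as PFK phosphorylates fructose-6-phosphate with ATP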
# ATP-dependent 6-phosphofructokinase (Trypanosoma brucei brucei), sequence (O15648 whole entry, looked up): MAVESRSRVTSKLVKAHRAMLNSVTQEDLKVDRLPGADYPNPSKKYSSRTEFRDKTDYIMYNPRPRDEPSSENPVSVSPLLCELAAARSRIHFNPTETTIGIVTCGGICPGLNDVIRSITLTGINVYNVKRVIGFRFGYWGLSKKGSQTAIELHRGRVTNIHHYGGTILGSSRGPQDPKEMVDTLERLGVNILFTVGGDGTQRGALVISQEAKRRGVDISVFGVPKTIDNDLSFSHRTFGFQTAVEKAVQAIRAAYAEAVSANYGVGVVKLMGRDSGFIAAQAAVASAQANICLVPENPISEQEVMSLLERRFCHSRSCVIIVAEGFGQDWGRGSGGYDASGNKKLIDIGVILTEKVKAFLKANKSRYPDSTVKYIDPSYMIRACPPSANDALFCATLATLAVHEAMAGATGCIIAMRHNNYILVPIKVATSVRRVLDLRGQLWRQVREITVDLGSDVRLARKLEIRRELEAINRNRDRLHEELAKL
# Method in brief: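 Measures ADP output of PFK (1.25 nM) at 0.1 mM ATP, 0.5 mM F6P, pH 8.0 TEA buffer with 5 mM MgCl2. No-enzyme wells define full inhibition; uninhibited enzyme wells define zero.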
# [2] = biological target: Luciferin 4-monooxygenase (Photinus pyralis) (UniProt P08659); assay: Biochemical firefly luciferase enzyme assay for NPC (AID 624030);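 also: purified P. pyralis luciferase at 10 nM with luciferin and ATP substrate; nearly all actives have a fitted effect of over 70% in size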
# Luciferin 4-monooxygenase (Photinus pyralis), sequence (P08659 whole entry, looked up): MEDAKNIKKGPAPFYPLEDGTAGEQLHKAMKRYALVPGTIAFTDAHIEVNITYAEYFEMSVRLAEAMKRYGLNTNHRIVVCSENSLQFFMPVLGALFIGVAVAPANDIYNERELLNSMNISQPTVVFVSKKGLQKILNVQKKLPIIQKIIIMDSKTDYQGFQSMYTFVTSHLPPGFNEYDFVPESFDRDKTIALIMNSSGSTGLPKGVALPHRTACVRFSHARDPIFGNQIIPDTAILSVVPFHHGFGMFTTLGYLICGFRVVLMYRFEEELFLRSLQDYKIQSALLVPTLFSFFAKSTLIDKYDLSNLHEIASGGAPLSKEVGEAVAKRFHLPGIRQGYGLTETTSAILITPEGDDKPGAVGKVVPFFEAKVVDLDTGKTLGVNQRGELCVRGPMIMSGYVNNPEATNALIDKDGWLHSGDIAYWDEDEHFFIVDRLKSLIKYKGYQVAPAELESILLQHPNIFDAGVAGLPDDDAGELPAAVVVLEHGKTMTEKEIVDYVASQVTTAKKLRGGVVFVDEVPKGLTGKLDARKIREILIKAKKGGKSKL
# Method in brief: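 Direct inhibition of firefly luciferase enzyme (10 nM final, 50 mM Tris Acetate) assessed by luminescence within 5 minutes. Percent activity scaled between DMSO and PTC124 positive control, with concentration-effect curves classified by fit quality and response.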
# [3] = qHTS profiling for inhibitors of Plasmodium falciparum proliferation (AID 504749); also: potency is read from the fitted curve at half-maximal effect; as to all read-outs here: nearly all actives have a fitted effect of over 60% in size; settings: P. falciparum in erythrocytes, SYBR Green DNA, 72 h; for activity, negative = inhibition: at 28.7 µM (top of the series)
# Method in brief: (§1)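 SYBR Green fluorescence of parasite DNA, read after lysis and overnight dark incubation, measured growth over 72 h in erythrocyte culture at 0.3% parasitemia and 2.5% hematocrit. Data normalised to DMSO and 0.29 uM artemisinin, with plate-drift correction.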
# ATS189 = assay: as above; settings: P. falciparum in erythrocytes, SYBR Green DNA, 72 h; series mostly up to 28.7 µM
# Method in brief: as §1
# C2A = assay: as above; settings: P. falciparum in erythrocytes, SYBR Green DNA, 72 h; series mostly up to 28.7 µM
# Method in brief: as §1
# CP192 = assay: as above; settings: P. falciparum in erythrocytes, SYBR Green DNA, 72 h; series mostly up to 28.7 µM
# Method in brief: as §1
# CP201 = assay: as above; settings: P. falciparum in erythrocytes, SYBR Green DNA, 72 h; series mostly up to 28.7 µM
# Method in brief: as §1
# CP215 = assay: as above; settings: P. falciparum in erythrocytes, SYBR Green DNA, 72 h; series mostly up to 28.7 µM
# Method in brief: as §1
# CP268 = assay: as above; settings: P. falciparum in erythrocytes, SYBR Green DNA, 72 h; series mostly up to 28.7 µM
# Method in brief: as §1
# CP269 = assay: as above; settings: P. falciparum in erythrocytes, SYBR Green DNA, 72 h; series mostly up to 28.7 µM
# Method in brief: as §1
# CP286 = assay: as above; settings: P. falciparum in erythrocytes, SYBR Green DNA, 72 h; series mostly up to 28.7 µM
# Method in brief: as §1
# CP305 = assay: as above; settings: P. falciparum in erythrocytes, SYBR Green DNA, 72 h; series mostly up to 28.7 µM
# Method in brief: as §1
# CP315 = assay: as above; settings: P. falciparum in erythrocytes, SYBR Green DNA, 72 h; series mostly up to 28.7 µM
# Method in brief: as §1
# CP325 = assay: as above; settings: P. falciparum in erythrocytes, SYBR Green DNA, 72 h; series mostly up to 28.7 µM
# Method in brief: as §1
# CP329 = assay: as above; settings: P. falciparum in erythrocytes, SYBR Green DNA, 72 h; series mostly up to 28.7 µM
# Method in brief: as §1
# ECU = assay: as above; settings: P. falciparum in erythrocytes, SYBR Green DNA, 72 h; series mostly up to 28.7 µM
# Method in brief: as §1
# FAB9 = assay: as above; settings: P. falciparum in erythrocytes, SYBR Green DNA, 72 h; series mostly up to 28.7 µM
# Method in brief: as §1
# JCK = assay: as above; settings: P. falciparum in erythrocytes, SYBR Green DNA, 72 h; series mostly up to 28.7 µM
# Method in brief: as §1
# PC49 = assay: as above; settings: P. falciparum in erythrocytes, SYBR Green DNA, 72 h; series mostly up to 28.7 µM
# Method in brief: as §1
smiles,measurement,setting,value
OCC(O)[C@H]1O[C@@H]2O[C@H](C(Cl)(Cl)Cl)O[C@@H]2[C@H]1O (some centres undefined),outcome,[1],inactive
same,Potency,[2],inactive
same,"activity, negative = inhibition",[3]; parasite line A,8.92%
same,"activity, negative = inhibition",[3]; parasite line B,3.35%
same,Potency,ATS189,inactive
same,Potency,C2A,inactive
same,Potency,CP192,inactive
same,Potency,CP201,inactive
same,Potency,CP215,inactive
same,Potency,CP268,inactive
same,Potency,CP269,inactive
same,Potency,CP286,inactive
same,Potency,CP305,inactive
same,Potency,CP315,inactive
same,Potency,CP325,inactive
same,Potency,CP329,inactive
same,Potency,ECU,inactive
same,Potency,FAB9,inactive
same,Potency,JCK,inactive
same,Potency,PC49,inactive
CC[C@H](C)[C@H](N)C1=N[C@H](C(=O)N[C@@H](CC(C)C)C(=O)N[C@@H](CCC(=O)O)C(=O)N[C@@H](C(=O)N[C@H]2CCCCNC(=O)[C@@H](CC(N)=O)NC(=O)[C@@H](CC(=O)O)NC(=O)[C@@H](Cc3cnc[nH]3)NC(=O)[C@@H](Cc3ccccc3)NC(=O)[C@@H]([C@@H](C)CC)NC(=O)[C@@H](CCCN)NC2=O)[C@@H](C)CC)CS1 ({Ileψ(thiazoline)Cys}-LE[d(aIle)]K[dOrn][d(aIle)][dF][dH][dD][dN]; lactam 4-C),outcome,[1],inactive
CC(C)CC(NC(=O)C(COC(C)(C)C)NC(=O)C(Cc1ccc(O)cc1)NC(=O)C(CO)NC(=O)C(Cc1c[nH]c2ccccc12)NC(=O)C(Cc1cnc[nH]1)NC(=O)C1CCC(=O)N1)C(=O)NC(CCCN=C(N)N)C(=O)N1CCCC1C(=O)NNC(N)=O (centres undefined),outcome,[1],inactive
Cc1ccc2c(c1)[C@@H]1CN(C)CC[C@H]1N2,outcome,[1],inactive
same,Potency,[2],inactive
same,"activity, negative = inhibition",[3]; parasite line A,6.31%
same,"activity, negative = inhibition",[3]; parasite line B,11.3%
same,Potency,ATS189,inactive
same,Potency,C2A,inactive
same,Potency,CP192,inactive
same,Potency,CP201,inactive
same,Potency,CP215,inactive
same,Potency,CP268,inactive
same,Potency,CP269,inactive
same,Potency,CP286,inactive
same,Potency,CP305,inactive
same,Potency,CP315,inactive
same,Potency,CP325,inactive
same,Potency,CP329,inactive
same,Potency,ECU,inactive
same,Potency,FAB9,inactive
same,Potency,JCK,inactive
same,Potency,PC49,inactive
C[C@@H]1CC[C@H]2[C@@H](C)C(=O)O[C@@H]3OC4(C)CC[C@@H]1C32OO4 (some centres undefined),outcome,[1],inactive
same,Potency,[2],inactive
same,Potency,[3]; parasite line A,7.9 nM (active)
same,Potency,[3]; parasite line B,7.1 nM (active)
same,Potency,ATS189,8.9 nM (active)
same,Potency,C2A,11.2 nM (active)
same,Potency,CP192,16.9 nM (active)
same,Potency,CP201,30.1 nM (active)
same,Potency,CP215,13.5 nM (active)
same,Potency,CP268,13.5 nM (active)
same,Potency,CP269,10.7 nM (active)
same,Potency,CP286,7.1 nM (active)
same,Potency,CP305,13.5 nM (active)
same,Potency,CP315,23.9 nM (active)
same,Potency,CP325,15.1 nM (active)
same,Potency,CP329,15.1 nM (active)
same,Potency,ECU,5.6 nM (active)
same,Potency,FAB9,7.9 nM (active)
CNCC(=O)NC(CCCN=C(N)N)C(=O)NC(C(=O)NC(Cc1ccc(O)cc1)C(=O)NC(C(=O)NC(Cc1cnc[nH]1)C(=O)N1CCCC1C(=O)NC(C)C(=O)O)C(C)C)C(C)C (centres undefined),outcome,[1],inactive
CCC1NC(=O)C(NC(=O)c2ncccc2O)C(C)OC(=O)C(c2ccccc2)NC(=O)C2CC(=O)CCN2C(=O)C(Cc2ccccc2)N(C)C(=O)C2CCCN2C1=O (centres undefined),outcome,[1],inactive
CCC(C)C1NC(=O)C(Cc2ccc(O)cc2)NC(=O)C(N)CSSCC(C(=O)N2CCCC2C(=O)NC(CC(C)C)C(=O)NCC(N)=O)NC(=O)C(CC(N)=O)NC(=O)C(CCC(N)=O)NC1=O (centres undefined),outcome,[1],inactive
CCC(C)C1NC(=O)C(CCNCS(=O)(=O)O)NC(=O)C(NC(=O)C(CCNCS(=O)(=O)O)NC(=O)C(NC(=O)C(CCNCS(=O)(=O)O)NC(=O)CCCCC(C)C)C(C)O)CCNC(=O)C(C(C)O)NC(=O)C(CCNCS(=O)(=O)O)NC(=O)C(CCNCS(=O)(=O)O)NC(=O)C(C(C)CC)NC1=O (centres undefined) ({Heptanoyl(6-Me)}-[ξDab(CH2SO3H)]T[ξDab(CH2SO3H)][Dab][ξDab(CH2SO3H)]II[ξDab(CH2SO3H)][ξDab(CH2SO3H)]T; lactam 4-C; configuration not given here),outcome,[1],inactive
C[C@]12C=CC(=O)C=C1CC[C@@H]1C2CC[C@]2(C)OC(=O)CCC12 (some centres undefined),outcome,[1],inactive
same,Potency,[2],inactive
same,"activity, negative = inhibition",[3]; parasite line A,2.99%
same,"activity, negative = inhibition",[3]; parasite line B,7.55%
same,Potency,ATS189,inactive
same,Potency,C2A,inactive
same,Potency,CP192,inactive
same,Potency,CP201,inactive
same,Potency,CP215,inactive
same,Potency,CP268,inactive
same,Potency,CP269,inactive
same,Potency,CP286,inactive
same,Potency,CP305,inactive
same,Potency,CP315,inactive
same,Potency,CP325,inactive
same,Potency,CP329,inactive
same,Potency,ECU,inactive
same,Potency,FAB9,inactive
same,Potency,JCK,inactive
same,Potency,PC49,inactive
